# Assay results: the supplement of paper PMC6555819
# Tests used:
# Assay in all cases: PBM binding z-score (relative to random genomic background probes); higher = stronger binding; sequences stand for … in GC…GCGATTGACAGCGTAGAATGAAGG
# [1] = tested on: FXR:RXRa (NR concentration 270 nM, RXRa partner concentration 90 nM)
# Procedure, shortened: (§1)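 Each nuclear receptor dimer, without ligand, was incubated for 1 h on custom Agilent 4×180K protein-binding microarrays. Binding was detected with antibodies against each partner (one per run), and scanned fluorescence was regression-normalized. The binding z-scores are referenced to random human genomic background probes.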
# [2] = tested on: LXRa:RXRa (NR concentration 270 nM, RXRa partner concentration 90 nM)
# Procedure, shortened: as §1
# [3] = tested on: LXRa homodimer (NR concentration 270 nM)
# Procedure, shortened: as §1
# [4] = tested on: LXRb:RXRa (NR concentration 270 nM, RXRa partner concentration 90 nM)
# Procedure, shortened: as §1
# [5] = tested on: LXRb homodimer (NR concentration 270 nM)
# Procedure, shortened: as §1
# [6] = tested on: PPARa:RXRa (NR concentration 270 nM, RXRa partner concentration 90 nM)
# Procedure, shortened: as §1
# [7] = tested on: PPARg:RXRa (NR concentration 180 nM, RXRa partner concentration 90 nM)
# Procedure, shortened: as §1
# [8] = tested on: PPARg:RXRa 270nM:90nM, anti-RXR (NR concentration 270 nM, RXRa partner concentration 90 nM)
# Procedure, shortened: as §1
# [9] = tested on: PPARg:RXRa 30nM:10nM, anti-RXR (NR concentration 30 nM, RXRa partner concentration 10 nM)
# Procedure, shortened: as §1
# [10] = tested on: PPARg:RXRa 90nM:30nM, anti-RXR (NR concentration 90 nM, RXRa partner concentration 30 nM)
# Procedure, shortened: as §1
Sequence,PBM binding z-score [1],PBM binding z-score [2],PBM binding z-score [3],PBM binding z-score [4],PBM binding z-score [5],PBM binding z-score [6],PBM binding z-score [7],PBM binding z-score [8],PBM binding z-score [9],PBM binding z-score [10]
ATCTCTAGGTAGCAAGTTCAGTGAAAGAGAGGAC,0.337,0.333,0.238,0.0819,0.153,0.475,0.327,0.887,0.0265,0.756
ATCTCTAGGTAAGACTCAGTTCACTGAAGAACGC,0.642,0.841,0.58,0.734,0.669,0.739,0.313,0.623,0.222,0.475
GCTTGTAGATCAAGGTTATGAAAGACTAAGCTAA,0.138,0.572,-0.505,0.452,-0.591,1.3,0.656,0.989,0.21,0.553
CCTGCTAGGTCATAGTCAGCTAATCTACAGTATG,3.02,2.11,0.646,1.7,0.153,3.12,1.77,2.14,0.394,1.32
ATCTGTAGGTAACAAGTTCAGTGAAAGAGAGGAC,0.84,0.812,0.628,0.805,0.615,1.59,1.51,2.08,0.821,1.57
AGAATGATGTTATTAAGATCAGGGAATTGCGGTC,-0.0815,-0.447,6.67e-05,-0.339,-0.205,0.0831,0.179,-0.306,-0.179,-0.208
CGTCCAGGGTCAAAGGTCAGTGAAGAGATGACGG,7.97,6.14,1.67,6.18,0.58,7.21,10.5,8.6,7.61,8.6
CCTACTGGGGCATAAGGTTACCATAAGCCAGCCC,0.331,1.69,-0.117,0.717,-0.859,2.47,3.73,4.44,2.09,4.09
CCTACTGGGCCACGAAAGGTTATTGATTCAGTGA,0.471,1.28,0.5,1.1,-0.501,2.58,2.37,2.81,0.563,1.69
CATACTGGGCCACGAAAGGTCATTGATTCAGTGA,3.98,5.28,5.21,4.44,0.817,4.52,4.46,4.67,1.9,3.84
TCTTGTAGATCAATGGTTAAGAAAGCCGAAGCCT,0.494,0.359,-0.126,-0.0354,-0.123,0.608,0.23,2.48,3.07,2.99
GCATATAGGTAATACAAGATGAAAGTCCGATTGT,0.0179,-0.186,-0.106,-0.218,-0.326,0.682,1.32,0.766,0.378,0.376
TCTCGGAGGACACGAAAGGCCAGAGCTCGACATC,0.554,-0.137,-0.548,-0.341,-1.2,0.0543,0.264,0.908,1.86,1.56
ACAGACAGGTGATGAAGGCAACTCAGGCTATCAT,-0.379,-0.449,-0.41,-0.706,-0.333,-0.357,0.764,-0.331,-0.116,-0.446
TATGCAGGGTCAAAGGCCAGAGTACGAATGTCGA,7.19,5.51,1.34,4.46,0.828,6.1,7.42,6.8,4.59,6.57
TCTCGGAGGACACGAAGGTTAGAGCTTTCCAGAG,0.31,-0.0717,-0.684,-0.246,-1.26,0.397,-0.0287,1,2.15,1.58
CCTAGTTGGTCAGGAGGTCACGCACCGGATATGA,4.29,4.22,2.24,3.81,0.661,4.65,4.41,4.64,2.02,3.5
AGAATGAGGTTATACGTAGATCAGGGACGAAAGT,2.37,1.79,0.0917,1.55,-0.0358,3.23,1.83,2,0.651,1.6
TCGAGTAGGTTGGTCGGGGCATTCAGCCAACATA,0.0024,-0.387,-0.443,-0.0412,-0.299,0.0379,-0.696,0.116,0.981,0.513
CCTAGCAGGTCAATCTGGGTCACTCAAGGCTTGA,5.49,6.27,1.3,4.34,0.627,4.97,4.83,5.3,2.13,4.43
TTACCGAGGTGAGCTGAGGTCGTTGATCCAACTC,1.71,1.73,-0.575,1.16,-0.881,2.03,0.345,0.915,-0.318,0.221
CGAACGAGGGCATGATTTGATAGCAAATGCCGAT,0.047,-0.148,-0.301,-0.0288,-0.66,0.783,0.992,0.441,0.141,0.0789
TAGCCTAGGTCATTAAGGGGCCAGTATAGAAAGC,3.58,3.35,0.285,2.67,0.552,3.21,1.75,2.07,0.301,1.11
GTTAGCAGGCCATTTGGGTCACTCAATGACGGGC,0.439,0.0472,-0.523,0.205,-0.589,1.36,0.776,0.698,-0.489,0.0806
